Screen size: about 60,000 compounds; about 370 (0.62%) were called active. The sample as a whole holds a higher share of actives than the screen did. A number with no mark means an inactive call. Cut-off read from the data, not from the text of the source: active = inhibition above about 17%; inactive = the rest.
Each compound was assayed against Mitogen-activated protein kinase 10 (Homo sapiens) (UniProt P53779) (assay: inhibition of human JNK3 enzyme – biochemical, purified enzyme, primary screen (AID 746;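 note: 0% = DMSO and 100% = reference inhibitor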)). Conditions: purified JNK3 kinase activity, HTS; at 8 µM; active compounds read high.
Sequence of Mitogen-activated protein kinase 10 (Homo sapiens) (P53779 whole entry, looked up): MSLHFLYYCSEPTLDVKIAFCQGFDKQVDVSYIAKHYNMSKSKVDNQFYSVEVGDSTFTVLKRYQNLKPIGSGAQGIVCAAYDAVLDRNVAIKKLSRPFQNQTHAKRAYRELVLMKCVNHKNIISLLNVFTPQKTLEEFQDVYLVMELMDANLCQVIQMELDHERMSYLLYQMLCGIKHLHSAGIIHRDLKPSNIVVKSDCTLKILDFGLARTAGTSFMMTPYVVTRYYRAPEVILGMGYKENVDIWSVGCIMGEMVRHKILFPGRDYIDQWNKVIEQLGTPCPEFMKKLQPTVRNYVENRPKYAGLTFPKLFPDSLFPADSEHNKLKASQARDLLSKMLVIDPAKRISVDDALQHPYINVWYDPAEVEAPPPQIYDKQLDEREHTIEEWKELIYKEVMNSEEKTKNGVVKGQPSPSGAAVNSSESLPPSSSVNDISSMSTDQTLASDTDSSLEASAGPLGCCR

SMILES | inhibition
O=C1NC2(CCCCC2)N=C1c1ccccc1 | 0.31%
COc1ccc(COC(=O)c2n[nH]c3ccccc23)cc1F | 54.8% (active)
CCOC(=O)c1sc2nc(CSCC(=O)OCc3ccc(C(=O)OC)o3)[nH]c(=O)c2c1C | 0.98%
C=CCNC(=O)CSc1nc2sc(C)c(C)c2c(=O)[nH]1 | -0.43%
CCN(CC)S(=O)(=O)c1ccc2nc(COC(=O)c3n[nH]c4ccccc34)[nH]c2c1 | 95.8% (active)
Cn1c(=O)[nH]c(=O)c2c1nc(N1CCN(CCO)CC1)n2CCSc1nc2ccccc2s1 | -3.17%
COC(=O)c1cc(C(=O)CSc2nc(C)cc(C)n2)ccc1O | 1.84%
Cc1cc(C(=O)O)c(S(C)(=O)=O)s1 | 0.82%
Cn1cnc2c1c(=O)n(Cc1c(Cl)cccc1Cl)c(=O)n2C | 2.26%
CCCC(=O)NC(C)C(c1cccs1)N1CCN(c2ccccc2)CC1 (configuration not stated) | 0.41%
COc1ccccc1Cc1nc(-c2ccc(C)cc2)no1 | 4.84%
O=C(CCN1C(=O)c2ccccc2C1=O)Nc1ccncc1 | 0.63%
Cc1nc2c(-c3ccc(F)cc3)c(C)nn2c(C)c1CCC(=O)N1CCN(c2ccccn2)CC1 | 1.08%
CS(=O)(=O)N1CCCC(C(=O)N2CCOCC2)C1 (configuration not stated) | 6.57%
Cc1ccn2cc(-c3nonc3C)cc2c1 | 2.16%
CCOC(=O)C1CCCN(C(=O)Cn2ncc3c(=O)oc4ccc(C)cc4c32)C1 (configuration not stated) | 0.71%
CCOC(=O)c1ccc(COC(=O)c2cc(=O)[nH]c3ccccc23)o1 | -6.13%
CCOC(=O)N1CCN(S(=O)(=O)c2cc3c(cc2C)NC(=O)CO3)CC1 | 1.04%
CCc1ccccc1NC(=O)c1cccs1 | 6.07%
CC(=O)NC(C)(C)C1CC=C(C)/C(=N\O)C1 (configuration not stated) | 0.98%
O=C(O)Cc1ccc(NC(=O)C2CCCCC2C(=O)O)cc1 (configuration not stated) | 3.04%
CCN=C1SC(CC(=O)Nc2ccc(C)cc2)C(=O)N1CC (configuration not stated) | 0.86%
COc1ccc(NC(=O)c2c(SC)nsc2SC)cc1 | -3.4%

SMILES | inhibition
Cc1ccsc1C(=O)OCC(=O)c1cc(C)n(CC2CCCO2)c1C (configuration not stated) | 1.34%
COC(=O)C(CC(=O)Nc1cc(C)ccc1C)Nc1ccccc1OC (configuration not stated) | -2.33%
O=P(O)(CP(=O)(c1ccccc1)c1ccccc1)c1ccccc1 | -5.23%
C=CCN(c1ccc(C(N)=O)cc1)S(C)(=O)=O | 4.4%
CC(C)CC(=O)N=C1SC2CS(=O)(=O)CC2N1CCc1ccccc1 (configuration not stated) | -1.83%
CC1CSc2nnc(CCc3ccccc3)n21 (configuration not stated) | 16.5%
O=C(CSc1nnc(-c2ccco2)o1)NCC(=O)c1ccccc1 | -0.03%
O=C(CSCc1cccs1)N1CCCC1 | 5.67%
Oc1ccc2nc(Cc3ccccc3)[nH]c2c1 | 5.45%
COc1ccc(O)c(C=Nc2cc(C)on2)c1 | 0.04%
COC(=O)c1cccc(NC(=O)CN2CCC(NC(=O)c3cc(OC)c(OC)c(OC)c3)CC2)c1 | 79.2% (active)
O=C(OC(C(=O)NC1CCCC1)c1ccc(F)cc1)c1ccno1 (configuration not stated) | -3.98%
CCN(CC)P(=O)(/C(Cl)=C\Nc1c(C)n(C)n(-c2ccccc2)c1=O)N(CC)CC | 4.4%
Cc1cccc(NC(=O)CSC(N)=O)c1C | -3.12%
COC(=O)c1cc(NC2c3ccccc3C(=O)N2c2ccc(Cl)cn2)cc(C(=O)OC)c1 (configuration not stated) | 1.5%
CCC(C)NC(=O)N[C@@H](CCSC)C(=O)O (some centres not stated) | 1.22%
Cn1cccc1C(=O)Nc1nccs1 | 3.03%
CCCN1Cc2cccc(C(=O)NCc3ccccc3)c2C1=O | 19.8% (active)
COc1ccc(CCNC(=O)CCn2c(=O)oc3ccccc32)cc1OC | -2.91%
CCn1c(SCC(=O)c2ccc(Cl)s2)nnc1-c1cccs1 | -1.37%
COC(=O)c1cc(Cl)c(NC(=O)c2ccco2)cc1OC | -6.35%
CC(=NCc1ccco1)C1=C(O)c2ccccc2C1=O | 32.9% (active)
CCN1CCN(C(=O)CN(C)S(=O)(=O)c2ccc(OC)cc2)CC1 | -5.84%

SMILES | inhibition
CCCCOc1ccc(C(=O)NCc2ccco2)cc1 | 0.41%
CN(C(=O)C1CCOC1)c1nnc(-c2cccnc2)s1 (configuration not stated) | -0.13%
O=C(CSc1nnc(Cc2ccccc2)n1-c1ccccc1)N1CCOCC1 | -3.48%
Nc1nnc(C2CCCC2)s1 | -0.19%
CC(=O)c1sc2nc(SCC(=O)N3CCCCC3)[nH]c(=O)c2c1C | 19.7% (active)
COc1ncnc2c1N=C1CC(C)(C)CC(N)=C1S2 | -12.2%
CC1=C(C)CC2C(=O)N(c3cccc4ccccc34)C(=O)C2C1 (configuration not stated) | 0%
Cc1cc(N2CCCC2)n2nc(C)c(-c3ccccc3)c2n1 | -0.31%
COc1ccc(Cn2cccc(NC(=O)Nc3ccc(C#N)cc3)c2=O)cc1 | 2.85%
CC(C)COC(=O)C1C2C=CC3(CN(C(C)c4ccc(Br)cc4)C(=O)C13)O2 (configuration not stated) | -6.16%
CCSC1(SCC)N=C(N)C2(C#N)C(c3ccccc3)NC(C)=CC12C#N (configuration not stated) | 0.03%
CN(c1nc2ccccc2n2c(-c3ccco3)nnc12)S(=O)(=O)c1ccccc1 | -4.26%
Cc1cccc2cc(C#N)c(N3CCCC3)nc12 | 2.01%
CCN(CC)S(=O)(=O)c1ccc2nc(CSc3nnnn3-c3ccc(O)cc3)[nH]c2c1 | 8.62%
CCOC(=O)c1sc(N(Cc2ccccc2)C(=O)CN2C(=O)CN(C)C2=O)nc1C | 0.36%
COc1ccc(-n2nc3c(c2NC(=O)Cc2cccc(C)c2)CS(=O)C3)cc1 (configuration not stated) | 1.83%
Cc1cc(O)ccc1-c1cnc2ccccc2n1 | 25.6% (active)
Cc1c(CN2CCC(C)CC2)c(=O)n(-c2ccccc2)n1C | 0.5%
CCOC(=O)c1ccc(Nc2cc(C)nc3nc(C)nn23)cc1 | -10.1%
Cc1ccc(C(=O)COc2cccc(NC(=O)c3ccco3)c2)cc1 | 0.83%
O/N=C(\c1ccc2c(c1)OCCO2)C1CCCCC1 | -1.18%

Reference: PubChem BioAssay AID746 (The Scripps Research Institute Molecular Screening Center, 2007)
